The source of these data is PubChem BioAssay (EPA / NIEHS).

Each structure is given as a SMILES string. Calls of active or inactive are those of the source. The calls were made as follows: active = hit-call score of the fitted dose curve at least 0.9, where 1 is the maximum; inactive = score below 0.9.

As a reminder, the AC50 is the concentration giving half of the maximal activity seen.

Read-out in the first assay: ABC Transporter (ABCB1), ABCB1 (gene 5243)
In words: LTEA_HepaRG_ABCB1: Life Technologies and Expression Analysis (LTEA) Assay for ABC Transporter (ABCB1) using HepaRG (AID 2283460). The following applies: mRNA level, 48 h; actives raise or lower the signal. In outline:
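HepaRG, 48 h exposure, 8-pt half-log series from 100 uM, 0.5% DMSO vehicle, duplicates. Readout: ABCB1 transcript by Fluidigm TaqMan qRT-PCR, housekeeping-normalized; bidirectional curve fit vs DMSO baseline.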
Turning to `CO/N=C(/C1=NOCCO1)c1ccccc1Oc1ncnc(Oc2ccccc2Cl)c1F`, the molecule was called inactive.

Regarding `CCCCOCN(C(=O)CCl)c1c(CC)cccc1CC`, the AC50 is 83.7 µM (active).

In the case of `CS(=O)(=O)c1ccc(C(=O)C2C(=O)CCCC2=O)c([N+](=O)[O-])c1`, the result was inactive.

Take `Nc1c(Cl)c(Cl)nc(C(=O)O)c1Cl`: the molecule was classed as inactive.

In the case of `Nc1c(Cl)c(F)nc(OCC(=O)O)c1Cl`, the molecule was classed as inactive.

As to `CC1(C)C(C(=O)OC(C#N)c2cccc(Oc3ccccc3)c2)C1(C)C` (stereo not drawn), the call was inactive.

As for `CCNC(=O)NC(=O)C(C#N)=NOC`, the molecule was called inactive.

As to `COP(=O)(OC)O/C(C)=C/C(=O)N(C)C`, the molecule was called inactive.

Regarding `CNC(=O)N(C)c1nnc(C(C)(C)C)s1`, the molecule was classed as inactive.

Turning to `C=CCOC(=O)C(C)(C)OC(=O)c1cc(-n2c(=O)cc(C(F)(F)F)n(C)c2=O)ccc1Cl`, the outcome was inactive.

On to `COc1cc(OC)nc(NC(=O)NS(=O)(=O)c2ncccc2OCC(F)(F)F)n1`, for which the AC50 was 31.3 µM (active).

For `COC(=O)c1c(C(F)F)nc(C(F)(F)F)c(C2=NCCS2)c1CC(C)C`, the molecule was called inactive.

Read-out in the next assay: growth arrest and DNA damage 45 (GADD45B), GADD45B (gene 4616)
Kind of assay: LTEA_HepaRG_GADD45B: Life Technologies and Expression Analysis (LTEA) Assay for growth arrest and DNA damage 45 (GADD45B) using HepaRG (AID 2283461). As to conditions: mRNA level, 48 h; actives raise or lower the signal. In outline: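 Human HepaRG monolayers receive chemicals for 48 h at eight half-log concentrations, highest 100 uM, in 0.5% DMSO. Expression is measured by TaqMan qRT-PCR and normalized to ACTB, GAPDH and POLR2A.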
Turning to `CO/N=C(/C1=NOCCO1)c1ccccc1Oc1ncnc(Oc2ccccc2Cl)c1F`, the AC50 was 29.7 µM (active).

`CS(=O)(=O)c1ccc(C(=O)C2C(=O)CCCC2=O)c([N+](=O)[O-])c1`: the call was inactive.

As for `Cc1cnc(C2=NC(C)(C(C)C)C(=O)N2)c(C(=O)O)c1` (stereo not drawn), the result was inactive.

For the molecule `O=C(O)c1c(Cl)ccc2cc(Cl)cnc12`, the outcome was inactive.

As to `CCCCC(O)(Cn1cncn1)c1ccc(Cl)cc1Cl` (stereo not drawn), the result was inactive.

With `CCOc1cc(C(C)(C)C)ccc1C1COC(c2c(F)cccc2F)=N1` (stereo not drawn), the call was inactive.

Consider `CCOc1nc(F)cc2nc(S(=O)(=O)Nc3c(Cl)cccc3Cl)nn12`, for which the result was inactive.

`CC(C)N1C(=O)c2ccccc2NS1(=O)=O`: the result was inactive.

For `Cc1ccc(N=CN(C)C=Nc2ccc(C)cc2C)c(C)c1`, the molecule was classed as inactive.

Regarding `CS(=O)(=O)c1cc(C(F)(F)F)ccc1C(=O)c1cnoc1C1CC1`, the call was inactive.

As for `COc1ccc(-c2ccccc2)cc1NNC(=O)OC(C)C`, the outcome was inactive.

As for `C=CCOC(=O)C(C)(C)OC(=O)c1cc(-n2c(=O)cc(C(F)(F)F)n(C)c2=O)ccc1Cl`, the molecule was classed as inactive.

Consider `CC(C)=CC1C(C(=O)OCc2coc(Cc3ccccc3)c2)C1(C)C` (stereo not drawn), for which the outcome was inactive.

As for `Clc1cccc(C(Cl)(Cl)Cl)n1`, the molecule was called inactive.

`COC(=O)c1c(C(F)F)nc(C(F)(F)F)c(C2=NCCS2)c1CC(C)C`: the outcome was inactive.

Read-out in another assay: ABC Transporter (ABCC3), ABCC3 (gene 8714)
Kind of assay: LTEA_HepaRG_ABCC3: Life Technologies and Expression Analysis (LTEA) Assay for ABC Transporter (ABCC3) using HepaRG (AID 2283462). As to conditions: mRNA level, 48 h; actives raise or lower the signal. In outline: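 Transcriptional change of ABCC3 in HepaRG after 48 h treatment, determined by qRT-PCR normalized to endogenous controls. Concentrations spanned eight half-log steps to 100 uM in 0.5% DMSO.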
As for `CO/N=C(/C1=NOCCO1)c1ccccc1Oc1ncnc(Oc2ccccc2Cl)c1F`, the AC50 is 6.69 µM (active).

On to `CCCCOCN(C(=O)CCl)c1c(CC)cccc1CC`, for which the molecule was classed as inactive.

`CS(=O)(=O)c1ccc(C(=O)C2C(=O)CCCC2=O)c([N+](=O)[O-])c1`: the molecule was called inactive.

As to `O=c1n(Cl)c(=O)n(Cl)c(=O)n1Cl`, the molecule was called inactive.

Take `CCOP(=O)(OCC)Oc1nc(Cl)c(Cl)cc1Cl`: the AC50 is 80.5 µM (active).

In the case of `Cc1cnc(C2=NC(C)(C(C)C)C(=O)N2)c(C(=O)O)c1` (stereo not drawn), the molecule was called inactive.

Consider `O=C(O)c1c(Cl)ccc2cc(Cl)cnc12`, for which the outcome was inactive.

Take `Cc1cc(C)nc(Nc2ccccc2)n1`: the molecule was called inactive.

`Nc1c(Cl)c(Cl)nc(C(=O)O)c1Cl`: the outcome was inactive.

For `OC(c1ccc(Cl)cc1)(c1ccc(Cl)cc1)C(Cl)(Cl)Cl`, the result was inactive.

Take `CCCCC(O)(Cn1cncn1)c1ccc(Cl)cc1Cl` (stereo not drawn): the AC50 is 50 µM (active).

In the case of `Nc1c(Cl)c(F)nc(OCC(=O)O)c1Cl`, the molecule was classed as inactive.

As for `CC1(C)C(C(=O)OC(C#N)c2cccc(Oc3ccccc3)c2)C1(C)C` (stereo not drawn), the result was inactive.

With `CCOc1cc(C(C)(C)C)ccc1C1COC(c2c(F)cccc2F)=N1` (stereo not drawn), the call was inactive.

Turning to `N#Cc1c[nH]cc1-c1cccc2c1OC(F)(F)O2`, the outcome was inactive.

For the molecule `CCNC(=O)NC(=O)C(C#N)=NOC`, the AC50 was 0.791 µM (active).

For `COP(=O)(OC)O/C(C)=C/C(=O)N(C)C`, the molecule was called inactive.

As to `CCOc1nc(F)cc2nc(S(=O)(=O)Nc3c(Cl)cccc3Cl)nn12`, the call was inactive.

As for `CNC(=O)N(C)c1nnc(C(C)(C)C)s1`, the molecule was classed as inactive.

Consider `CC(C)N1C(=O)c2ccccc2NS1(=O)=O`, for which the molecule was classed as inactive.

Consider `Cc1ccc(N=CN(C)C=Nc2ccc(C)cc2C)c(C)c1`, for which the result was inactive.

As for `CS(=O)(=O)c1cc(C(F)(F)F)ccc1C(=O)c1cnoc1C1CC1`, the molecule was called inactive.

On to `C=C(C)CN(CC)c1c([N+](=O)[O-])cc(C(F)(F)F)cc1[N+](=O)[O-]`, for which the molecule was classed as inactive.

Turning to `COc1ccc(-c2ccccc2)cc1NNC(=O)OC(C)C`, the call was inactive.

On to `CN=C=S`, for which the molecule was classed as inactive.

As to `O=P(O)(O)CCCl`, the outcome was inactive.

For the molecule `C=CCOC(=O)C(C)(C)OC(=O)c1cc(-n2c(=O)cc(C(F)(F)F)n(C)c2=O)ccc1Cl`, the outcome was inactive.

Consider `CC(C)C1(C)N=C(c2ncccc2C(=O)O)NC1=O` (stereo not drawn), for which the result was inactive.

Turning to `CC(C)=CC1C(C(=O)OCc2coc(Cc3ccccc3)c2)C1(C)C` (stereo not drawn), the molecule was classed as inactive.

As for `COCC(C)N(C(=O)CCl)c1c(C)csc1C` (stereo not drawn), the result was inactive.

On to `Cn1c(-c2ccccc2)cc(-c2ccccc2)[n+]1C`, for which the AC50 is 2.67 µM (active).

For `CSC(=O)c1c(C(F)F)nc(C(F)(F)F)c(C(=O)SC)c1CC(C)C`, the result was inactive.

On to `Clc1cccc(C(Cl)(Cl)Cl)n1`, for which the call was inactive.

For `COc1cc(OC)nc(NC(=O)NS(=O)(=O)c2ncccc2OCC(F)(F)F)n1`, the result was inactive.

Consider `COC(=O)NS(=O)(=O)c1ccc(N)cc1`, for which the molecule was called inactive.

For `COC(=O)c1c(C(F)F)nc(C(F)(F)F)c(C2=NCCS2)c1CC(C)C`, the call was inactive.
